The structures appear in SMILES notation. Results filed as inconclusive are left out. Activity calls are given as the source filed them. Unless noted, the call rests on the fitted dose curve; in most records, active means well fitted curve in the direction sought with a large enough effect; inconclusive means small, poorly fitted or top-dose-only effect, or another doubt; inactive means no such curve, though single readings can be large; an effect the other way counts as inactive or inconclusive.

For assay [1], the target named is Metallo-beta-lactamase type 2 (Klebsiella pneumoniae) (UniProt C7C422). The experiment in a line: qHTS to identify inhibitors of the New Delhi Metallo-beta-lactamase (NDM): assay validation screen against the NCATS LOPAC Collection (AID 1794843).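 Further: nitrocefin turnover by NDM-1 measured as 485 nm absorbance at plateau; on the % scale 0 is the no-effect control and ±100 the full control effect.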 In a few lines:
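Nitrocefin hydrolysis (50 uM substrate stock) by NDM-1, 2 nM final, was followed by 485 nm absorbance after compound preincubation; buffer was 50 mM HEPES pH 7.0, 1 uM ZnSO4, 0.01% Tween20.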

The target in assay [2] is Glutathione peroxidase 1 (Homo sapiens) (UniProt P07203). The assay is described as follows: Primary qHTS Assay for Inhibitors of Recombinant Selenoprotein Glutathione Peroxidase 1 (GPX1) (AID 1845191). Further: nearly all actives have a fitted effect of over 65% in size. On activity, negative = inhibition: on the % scale 0 is the no-effect control and ±100 the full control effect. In a few lines:
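GR-coupled readout: NADPH consumption tracked by fluorescence, ex 340/em 450 nm, at t=0 and after 15 min at RT. Final mix 10 nM GPX1, 1 mM GSH, 0.5 mM CHP, 0.5 mM NADPH, 100 nM GR, 0.01% BSA, following 30 min enzyme–compound preincubation.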

The target of assay [3] is Phospholipid hydroperoxide glutathione peroxidase GPX4 (Homo sapiens) (UniProt P36969). The assay is described as follows: Primary qHTS Assay for Inhibitors of Recombinant Selenoprotein Glutathione Peroxidase 4 (GPX4) (AID 1845192). Further: nearly all actives have a fitted effect of over 65% in size. The conditions noted are these: outcome: dose series up to 50 µM unless noted. The essentials:
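Steps: GPX4 plus compound, 30 min RT; add GR/GSH/NADPH master mix; start with cumene hydroperoxide; read 340/450 nm fluorescence at 0 and 15 min. Finals were 200 nM GPX4, 1 mM GSH, 0.5 mM CHP, 0.5 mM NADPH, 100 nM GR.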
Background: In qHTS, concentration-response curves come from the screen itself.

For assay [4], the system named is CP185. The assay is described as follows: qHTS profiling for inhibitors of Plasmodium falciparum proliferation (AID 504749). Further: nearly all actives have a fitted effect of over 60% in size. Further: potency means the concentration at half of the fitted maximal effect.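 On activity, negative = inhibition: 0% = DMSO vehicle and full inhibition = artemisinin control.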 The settings on record: P. falciparum in erythrocytes, SYBR Green DNA, 72 h; series mostly up to 28.7 µM. The essentials: (§1)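 Each compound contacts P. falciparum-infected red blood cells for 72 h at 37 C; lysis buffer (Tris, EDTA, saponin, Triton X, SYBR Green I) is added and fluorescence measured next morning; values normalized to controls.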

Assay in assay [5]: as above
The settings on record: P. falciparum in erythrocytes, SYBR Green DNA, 72 h; for activity, negative = inhibition: at 28.7 µM (top of the series). The essentials: as §1

Assay [6] concerns 3D7. Described as above. The settings on record: P. falciparum in erythrocytes, SYBR Green DNA, 72 h; series mostly up to 28.7 µM. In a few lines: as §1
The subject of assay [7] is AA1029. The description is as above. The conditions noted are these: P. falciparum in erythrocytes, SYBR Green DNA, 72 h; series mostly up to 28.7 µM. In a few lines: as §1
Assay [8] concerns AS120. The description is as above. The settings on record: P. falciparum in erythrocytes, SYBR Green DNA, 72 h; series mostly up to 28.7 µM. The essentials:
as §1

For assay [9], the system named is ATS189. Described as above. The conditions noted are these: P. falciparum in erythrocytes, SYBR Green DNA, 72 h; series mostly up to 28.7 µM. The essentials: as §1
In assay [10] the test system is ATS95. The description is as above. The conditions noted are these: P. falciparum in erythrocytes, SYBR Green DNA, 72 h; series mostly up to 28.7 µM. The essentials:
as §1

Assay [11] deals with C2A. The description is as above. The settings on record: P. falciparum in erythrocytes, SYBR Green DNA, 72 h; series mostly up to 28.7 µM. In a few lines:
as §1

In assay [12] the test system is CP191. The assay is described as above. The settings on record: P. falciparum in erythrocytes, SYBR Green DNA, 72 h; series mostly up to 28.7 µM. The essentials:
as §1

Assay [13] deals with CP192. The assay is described as above. The conditions noted are these: P. falciparum in erythrocytes, SYBR Green DNA, 72 h; series mostly up to 28.7 µM. The essentials:
as §1

The test system of assay [14] is CP194. The assay is described as above. The settings on record: P. falciparum in erythrocytes, SYBR Green DNA, 72 h; series mostly up to 28.7 µM. In a few lines: as §1
Assay [15] is described as follows: qHTS drug screen for cell cycle checkpoint inhibitors in PARPi-resistant BRCA-mutant ovarian cancer cell lines. (AID 1963452; calls by dose curve). The settings on record: PEO1/OlaR viability, CellTiter-Glo luminescence, 96 h, stronger effect = lower value. The essentials:
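PEO1, PEO4 and PEO1/OlaR ovarian cancer cells, 600 per well, exposed 96 h at 37C to a dilution series. Viability read by CellTiter-Glo luminescence, normalized to DMSO and empty wells; activity summarized as Z-AUC.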

For assay [16], the system named is 7G8. The assay is described as follows: qHTS profiling for inhibitors of Plasmodium falciparum proliferation (AID 504749). Further: nearly all actives have a fitted effect of over 60% in size. Further: potency means the concentration at half of the fitted maximal effect.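 On activity, negative = inhibition: 0% = DMSO vehicle and full inhibition = artemisinin control.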 The conditions noted are these: P. falciparum in erythrocytes, SYBR Green DNA, 72 h; series mostly up to 28.7 µM. The essentials: as §1
For assay [17], the target named is Luciferin 4-monooxygenase (Photinus pyralis) (UniProt P08659). The assay is described as follows: Primary firefly luciferase (FLuc) qHTS assay for identification of artifact compounds. (AID 1845220).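 Further: plate controls were DMSO vehicle for no effect and no enzyme for full effect; nearly all actives have a fitted effect of over 60% in size.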 The essentials:
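Titrated compounds were incubated 15 min at RT, protected from light, with luciferin and ATP at 10 uM; reaction started with 10 nM FLuc, luminescence imaged at 5 min, and concentration-response fitted by Hill equation.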

The test system of assay [18] is Nanoluciferase (engineered Oplophorus gracilirostris luciferase). The experiment in a line: Primary Nanoluciferase (NLuc) qHTS assay for identification of artifact compounds. (AID 1845222).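 Further: NLuc secreted into diluted conditioned medium of S16 cells; 0% = DMSO and -100% = no enzyme.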 In a few lines: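 qHTS format, against NLuc in S16 cell-conditioned medium. Nano-Glo substrate 1:100 was added after 15 min at room temperature. Luminescence was taken after a further 5 min.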

Phospholipid hydroperoxide glutathione peroxidase GPX4 (Homo sapiens), sequence (P36969 whole entry, looked up): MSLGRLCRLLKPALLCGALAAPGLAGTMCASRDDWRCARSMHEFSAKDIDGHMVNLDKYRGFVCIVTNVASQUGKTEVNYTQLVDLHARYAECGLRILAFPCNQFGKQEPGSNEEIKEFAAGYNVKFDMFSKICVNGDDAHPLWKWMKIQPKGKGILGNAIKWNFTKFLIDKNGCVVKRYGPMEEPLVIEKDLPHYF
Glutathione peroxidase 1 (Homo sapiens), sequence (P07203 whole entry, looked up): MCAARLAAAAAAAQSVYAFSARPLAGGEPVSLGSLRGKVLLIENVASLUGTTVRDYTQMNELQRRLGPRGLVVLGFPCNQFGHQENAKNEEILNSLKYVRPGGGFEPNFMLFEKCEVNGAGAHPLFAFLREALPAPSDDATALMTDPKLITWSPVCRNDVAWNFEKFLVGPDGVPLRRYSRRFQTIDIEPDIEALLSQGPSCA
Metallo-beta-lactamase type 2 (Klebsiella pneumoniae), sequence (C7C422 whole entry, looked up): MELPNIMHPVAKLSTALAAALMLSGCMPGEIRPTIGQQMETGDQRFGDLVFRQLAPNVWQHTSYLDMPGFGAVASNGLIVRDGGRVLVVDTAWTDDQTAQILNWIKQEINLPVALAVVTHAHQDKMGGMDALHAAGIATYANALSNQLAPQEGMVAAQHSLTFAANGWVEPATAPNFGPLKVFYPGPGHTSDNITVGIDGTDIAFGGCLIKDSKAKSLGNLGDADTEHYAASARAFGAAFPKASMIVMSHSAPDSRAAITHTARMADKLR

`CC(C)[N+](C)(CCOC(=O)C1c2ccccc2Oc2ccccc21)C(C)C`: the Potency result in assay [1], in assay [2] and in [4] was “inactive” throughout. The result in assay [3] was inactive.
With `C[C@]12CCC(=O)C=C1CC[C@@H]1[C@@H]2CC[C@@]2(C)[C@H]1CC[C@]2(O)C(=O)CO`, the Potency entry in assay [1], in assay [2], in assay [6], in [7], in assay [8] and in [9] was “inactive” each time. Further, the Potency result in assay [10], in assay [11], in assay [4], in assay [12], in [13] and in assay [14] was “inactive” throughout. Besides, the activity, negative = inhibition is -9.28% (inactive) in [5] (parasite line A) and 20.5% (inactive) in [5] (parasite line B).
`COc1ccc2c(c1OC)C(=O)O[C@@H]2[C@H]1c2c(cc3c(c2OC)OCO3)CCN1C`: the Potency entry in [1] and in assay [2] was “inactive” each time. Also, the values for the Z-AUC in [15], in assay [15] (measured here: PEO1 parental Z-AUC) and in [15] (measured here: PEO4 Z-AUC) were 0.757 (inactive), 0.922 and 0.499, respectively.
In the case of `C[N+](C)(C)CCOC(=O)CCC(=O)OCC[N+](C)(C)C`, the Potency entry in assay [1], in assay [6], in [16], in [7], in assay [8] and in assay [9] was “inactive” in each case. Also, the Potency result in assay [10], in assay [11], in assay [4], in assay [12], in assay [13] and in assay [14] was “inactive” each time. In assay [3], the result was inactive. The activity, negative = inhibition in assay [5] (parasite line A) was 1.72% (inactive); in assay [5] (parasite line B), 1.32% (inactive).
Take `NS(=O)(=O)c1cc2c(cc1Cl)NC(C1CC3C=CC1C3)NS2(=O)=O` (stereo not given): the Potency entry in [1], in assay [2], in assay [6], in assay [16], in assay [7] and in [8] was “inactive” in each case. The Potency entry in [9], in assay [10], in assay [11], in assay [4], in assay [12] and in assay [13] was “inactive” throughout. For the same molecule, the Potency entry in assay [14] is “inactive”. Moreover, the activity, negative = inhibition in [5] (parasite line A) is 2.38% (inactive); in assay [5] (parasite line B) it was -3.16% (inactive).
Consider `COC(=O)[C@H]1[C@H]2C[C@@H]3c4[nH]c5cc(OC)ccc5c4CCN3C[C@H]2C[C@@H](OC(=O)c2cc(OC)c(OC)c(OC)c2)[C@@H]1OC`, for which, in [1], the Potency result was “inactive”. Moreover, the outcome in assay [3], in assay [17] and in assay [18] was inactive. Also, the Potency in assay [5] (parasite line A) is 11.2 µM (active); in assay [5] (parasite line B) it was 11.2 µM (active); in assay [6], 8.91 µM (active); in assay [16] it was 1.41 µM (active); in assay [7], 8.91 µM (active); in assay [8], 4.47 µM (active). Also, the Potency was 11.2 µM (active) in assay [9]; 11.2 µM (active) in assay [10]; 11.2 µM (active) in [11]; 7.94 µM (active) in [4]; 8.91 µM (active) in assay [12]; 13.5 µM (active) in assay [13]. The Potency in assay [14] is 9.53 µM (active).
`Cc1ccc(S(=O)(=O)NC(=O)NN2CCCCCC2)cc1`: the Potency entry in [1], in assay [6], in assay [16], in [7], in assay [8] and in assay [9] was “inactive” each time. In addition, the Potency result in assay [10], in [11], in assay [4], in assay [12], in assay [13] and in [14] was “inactive” each time. Further, in [3], the result was inactive. Moreover, the activity, negative = inhibition is -5.36% (inactive) in [5] (parasite line A) and 12.1% (inactive) in [5] (parasite line B).
For `COC(=O)[C@@H](N)Cc1ccc(O)c(O)c1`, the Potency result in [1], in assay [2], in assay [7], in assay [8], in [9] and in assay [10] was “inactive” each time. Besides, the Potency result in assay [4], in assay [12], in assay [13] and in assay [14] was “inactive” each time. Moreover, the activity, negative = inhibition in assay [5] (parasite line B) is -10.7% (inactive).
For the molecule `COc1cc2c(cc1OC)-c1cc(=Nc3c(C)cc(C)cc3C)n(C)c(=O)n1CC2`, the Potency result in assay [1] and in [2] was “inactive” in each case. In addition, the Potency in assay [5] (parasite line A) is 2.82 µM (active); in assay [5] (parasite line B), 2.51 µM (active); in assay [6] it was 2.51 µM (active); in assay [16], 0.891 µM (active); in assay [7] it was 2.82 µM (active); in assay [8] it was 3.55 µM (active). The Potency was 7.94 µM (active) in assay [9]; 3.55 µM (active) in [10]; 2.82 µM (active) in assay [11]; 5.62 µM (active) in assay [4]; 3.98 µM (active) in assay [12]; 9.53 µM (active) in assay [13]. Also, the Potency in [14] was 4.78 µM (active).
Regarding `CC(C)NCC(O)c1cc(O)cc(O)c1` (stereo not given), in [1], the Potency result is “inactive”. Moreover, in [3], the outcome was inactive.
Turning to `NC1=NCC2c3ccccc3Cc3ccccc3N12` (stereo not given), the Potency result in [1], in assay [2], in assay [6], in assay [7], in [8] and in assay [9] was “inactive” each time. For the same molecule, the Potency result in assay [10], in assay [11], in assay [4], in [13] and in [14] was “inactive” in each case. The activity, negative = inhibition in [5] (parasite line A) is -23% (inactive).

The record behind these values is PubChem BioAssay (NCATS).
